Bioassay records deposited in PubChem by National Center for Advancing Translational Sciences (NCATS).
An excerpt weighted towards active compounds, which were near 10% of everything screened.
MCF10A rereplic = DNA re-replication induction in MCF 10a cells; hit rate 2.9% among 350,000; AID 624296; Potency, µM (top dose mostly 46.1 µM), inactives show top-dose activity, positive = re-replication, actives largely listed as activators; MCF 10A DNA re-replication, Hoechst nuclear intensity, 48 h; further: % of control where 0% means no effect; nearly all actives have a fitted effect of over 50% in size
SW480 rereplic = inducers of DNA re-replication in SW480 colon cancer cells | SW480 DNA re-replication, Hoechst DNA content imaging, 48 h | Potency, µM (highest dose often 46.1 µM), for inactives: top-dose re-replication activation, usual class: activators | hit rate 1.8% among 340,000; further: % of control where 0% means no effect; nearly all actives have a fitted effect of over 55% in size
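250 cells/well; 23 nL cpd via pin tool; 48 hr, 37 C, 5% CO2; Hoechst 40 min; imager read of total nuclear intensity, ex 405/em 500-530 nm.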
RORg inh = blocks mouse ROR gamma transcriptional activity; hit rate 5.4% among 310,000; Drosophila S2 Gal4-RORgamma UAS-luciferase reporter, 20 h; P51450; Potency, µM (doses to about 53.6 µM), for inactives: at the highest dose activity change, negative = inhibition, most hits filed as inhibitors; AID 2551; further: on the % scale 0 is the no-effect control and ±100 the full control effect; nearly all actives have a fitted effect of over 60% in size
Target sequence (P51450 whole entry, looked up, the tested form may be a part): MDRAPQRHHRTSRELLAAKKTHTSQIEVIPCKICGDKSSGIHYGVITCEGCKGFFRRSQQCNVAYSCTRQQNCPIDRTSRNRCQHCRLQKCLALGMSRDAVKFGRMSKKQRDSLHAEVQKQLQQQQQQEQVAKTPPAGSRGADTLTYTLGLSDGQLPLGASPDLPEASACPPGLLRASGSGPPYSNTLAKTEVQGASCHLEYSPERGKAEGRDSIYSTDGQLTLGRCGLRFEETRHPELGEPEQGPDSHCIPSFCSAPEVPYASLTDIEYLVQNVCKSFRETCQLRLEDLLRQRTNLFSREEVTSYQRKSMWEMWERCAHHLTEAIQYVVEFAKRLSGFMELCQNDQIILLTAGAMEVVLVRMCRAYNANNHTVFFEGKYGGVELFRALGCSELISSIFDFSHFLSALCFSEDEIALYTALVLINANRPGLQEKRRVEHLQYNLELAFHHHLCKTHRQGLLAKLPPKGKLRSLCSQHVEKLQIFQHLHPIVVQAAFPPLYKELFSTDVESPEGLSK
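Luminescence from a UAS-regulated Photinus luciferase reporter in stably transfected Drosophila Schneider cells is measured; decreased signal marks ROR gamma inhibition. Fusion expression is induced by 700 uM copper sulfate for 20 hr.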
ELG1 repair inh = blocks ELG1-dependent DNA repair in HEK293T cells. Potency, µM (highest dose often 46.1 µM), without a hit: at the top dose activity change, negative = inhibition, actives largely listed as inhibitors. HEK293T ELG1-luciferase reporter, luminescence, 16 h; DNA damage induced by 5-fluorouridine. AID 504467. hit rate 2.3% among 330,000; further: on the % scale 0 is the no-effect control and ±100 the full control effect; nearly all actives have a fitted effect of over 55% in size
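In this reporter screen, reduction of luminescence relative to DMSO vehicle indicated activity. Compounds and 5-fluorouridine were added together to 2,000 cells per well, incubated for 16 hr at 37 °C, then developed with ONE-Glo.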
VP16 counter = inhibits Gal4-VP16 luciferase reporter, ROR gamma counter-screen; Drosophila S2 Gal4-VP16 UAS-luciferase, luminescence, 20 h; Potency, µM (top dose mostly 53.6 µM), without a hit: at the top dose activity, negative = inhibition, actives largely listed as inhibitors; hit rate 3.5% among 310,000; AID 2546;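 further: Gal4-VP16 expression switched on by copper sulfate through the metallothionein promoter; on the % scale 0 is the no-effect control and ±100 the full control effect; nearly all actives have a fitted effect of over 50% in size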
The depositor's hits bear a star; ? = inconclusive; · = no result given; ! = not active in a repeat; [ ] = another dose, or the depositor's remark. The call rests on the fitted dose curve; in most records, active means well fitted curve in the direction sought with a large enough effect; inconclusive means small, poorly fitted or top-dose-only effect, or another doubt; inactive means no such curve, though single readings can be large; an effect the other way counts as inactive or inconclusive. Potency means the concentration at half of the fitted maximal effect.

SMILES	MCF10A rereplic	SW480 rereplic	RORg inh	ELG1 repair inh	VP16 counter
Cc1cccc(CN2C(=O)c3ccccc3S(=O)(=O)c3ccc(C(=O)NCCCN4CCCC4)cc32)c1	-6%	-6%	-4%	14%	5%
NNC(=O)c1cccc(COc2ccc3c(c2)CCC3)c1	-5%	-5%	3.2µM*	?	5µM*
CCOC(=O)C1CCCN(Cc2nc(N)nc(Nc3ccc(OC)cc3)n2)C1 (centres undefined)	0%	-4%	-27%	?	-4%
O=C(NC(=S)N1CCCc2ccccc21)c1ccc([N+](=O)[O-])cc1	2%	0%	?	43%	6.3µM*
Cc1cc(S(=O)(=O)Nc2ccc(C(=O)NCc3cccnc3)cc2)ccc1F	21%	-1%	·	1%	·
O=C(NCc1ccncc1)C(=O)NCC(c1ccco1)N1CCN(c2ccccc2)CC1 (centres undefined)	10%	-10%	5%	21µM*	-6%
N#Cc1c(Nc2ccccc2Cl)s[nH]c1=O	?	?	1.3µM*	?	3.2µM*
O=c1[nH]c(=S)[nH]c2c1C(c1ccc(Br)cc1)c1c([nH]c(=S)[nH]c1=O)O2	1%	6%	-12%	-7%	0%
Cc1cccc(C(=O)NNC(=O)/C=C/C(=O)O)c1	4%	-6%	14µM*	-3%	-10%
COC(C(=O)Nc1ccnn1C1CCN(Cc2cccc(C)n2)CC1)c1ccccc1 (centres undefined)	-3%	?	-17%	?	2%
CCc1nnc(NC(=O)c2cc(Cl)ccn2)s1	21%	?	4.5µM*	?	7.1µM*
CC(=O)c1cccc(NC(=O)Nc2ccc(C(=O)N3CCCC3)cc2)c1	2%	-1%	?	6.5µM*	?
COc1ccc(OC)c(NC(=O)COC(=O)CCc2ccc(S(=O)(=O)N3CCOCC3)cc2)c1	-12%	-2%	·	5%	·
COCCCNC(=O)C[C@H]1C[C@H](C(=O)N2CCCCC2)[C@@]2(CCc3ccccc3)c3[nH]c4cc(-c5ccco5)ccc4c3CCN2C1=O	-16%	?	·	?	·
COCCOC(=O)C1=C(C)NC(C)=C(C(=O)OC(C)C)[C@@H]1c1cccc([N+](=O)[O-])c1	·	·	10%	·	6%
CCC(C)NC(=S)Nc1ccc2nc(N3CCOCC3)cc(C)c2c1 (centres undefined)	-15%	3%	10µM*	-28%	?
CCn1c(=O)c([N+](=O)[O-])c(N2CCN(Cc3ccc4c(c3)OCO4)CC2)c2ccccc21	?	-1%	?	15µM*	-24%
CCCCOC(=O)CCc1nc2ccccc2[nH]c1=O	6%	4%	-9%	29µM*	4%
Cc1ccc2nc(-c3ccc4c(c3)OCCO4)cn2c1	5.8µM*	2.6µM*	0.4µM*	?	1.1µM*
CC(=O)c1ccccc1OCC(O)CN1CCN(CCN2C(=O)c3cccc4cccc(c34)C2=O)CC1 (centres undefined)	?	?	-7%	?	?
FC(F)(F)c1cccc(NC(=S)NNC(=S)Nc2ccc(Cl)cc2)c1	·	·	16%	-24%	-18%
O=C(CC(=O)OCc1ccccc1)OCc1ccccc1	-3%	0%	·	·	·
CCOC(=O)c1ccc(NC(=O)C(=O)NCCc2ccc(OC)cc2)cc1	-6%	?	0%	10%	3%
O=C(NC(NC(=S)Nc1c(Cl)cccc1Cl)C(Cl)(Cl)Cl)OCc1ccccc1 (centres undefined)	?	8%	-27%[10 µM]	-17%	?
CC1CCCCN1S(=O)(=O)c1ccc(C(=O)Nc2nnc(-c3ccccn3)o2)cc1 (centres undefined)	?	?	2µM*	?	5µM*
SMILES	MCF10A rereplic	SW480 rereplic	RORg inh	ELG1 repair inh	VP16 counter
COc1ccccc1Nc1nc(C)cc(C)c1C(N)=O	2%	-7%	7%	-2%	2%
CN1CCN(c2ccc(NC(=O)c3ccc(-c4ccc(Br)cc4)o3)cc2)CC1	?	?	4%	?	-12%
CCOCCCN1CN(Cc2ccccc2)CNC1=S	0%	-61%	2.5µM*	7%	3.5µM*
CC1=C(C#N)C(c2cccnc2)C2=C(CC(c3ccc(Cl)cc3)CC2=O)N1 (centres undefined)	3%	7.3µM*	-1%	-16%	-15%
COC(=O)c1ccc(OCCCCN(C)Cc2ccccc2)cc1	18µM*	24%	11%[1.91 µM]	0%	5%
CN(C)Cc1ccccc1-c1cc(NCc2ccccc2)ncn1	·	·	?	·	1%
O=C(/C=C/c1ccc(O)c(O)c1)c1ccc(S(=O)(=O)N2CCCCCC2)cc1	?	?	13µM*	-12%	?
O=C(COc1ccc(C2SCCS2)cc1)NNC(=O)C(Cl)Cl	?	-53%	-18%	?	3%
Cc1ccc(NC(=O)c2nc[nH]c2C(=O)NCCCNC(=O)c2[nH]cnc2C(=O)Nc2ccc(C)cc2)cc1	-28%	1%	·	5.2µM*	·
CCCCN1CN(Cc2ccccc2)CNC1=S	-2%	-7%	4.5µM*	4%	5µM*
CCOCCCNC(=O)C(NC(=O)Cc1cccs1)c1ccc(OC)cc1 (centres undefined)	4%	?	11%	23%	3%
Cc1cc(C)cc(N/C(N)=N/c2nc(C)cc(C)n2)c1	?	?	-27%	15µM*	-2%
C[C@@H]1CC2C3CCC4=CC(=O)C=C[C@]4(C)[C@@]3(F)[C@@H](O)C[C@]2(C)[C@@]1(O)C(=O)COC(=O)c1cccc(S(=O)(=O)O)c1 (some centres undefined)	4%	-5%	22%	·	6%
CCOc1ccc(NC(=S)c2ccncc2)cc1	-74%	-124%	31%	23%	?
CCOC(=O)c1sc(Nc2nc3c(OC)cccc3s2)cc1C	23µM*	?	?	?	?
N#C/C(=C/c1ccncc1)c1nc2ccccc2s1	?	1%	-44%	5%	?
O=c1c(Cl)c(N/N=C/c2ccc(Br)cc2)cnn1-c1ccccc1	7.1µM*	?	?	0%	-1%
Cc1nn(C)c(C)c1CN(C)S(=O)(=O)c1ccc2ccccc2c1	20%	-3%	?	?	5µM*
Cc1ccc(S(C)(=O)=NS(=O)(=O)c2cccc3nsnc23)cc1 (centres undefined)	3%	2%	22%	24%	3%
O=c1c2ccccc2oc2ccccc12	·	·	-35%	·	-1%
CCNc1nc(N)nc(-c2cc(Cl)ccc2O)n1	?	-473%	23%	?	?
